Reference: PubChem BioAssay (Tox21)
Calls of active or inactive are those of the source. The call rests on the fitted dose curve; in most records, active means well fitted curve in the direction sought with a large enough effect in the repeat runs; inconclusive means weak or mixed curves; inactive means flat fitted curve, though single readings scatter.
On the % scale 0 is the no-effect control and ±100 the full control effect.

Experiment: qHTS assay to test for compound auto fluorescence at 535 nm (green) in HEK293 cells (AID 720680)
Conditions: green autofluorescence 485/535 nm; series mostly up to 91.3 µM
With `NC1=NCC2c3ccccc3Cc3ccccc3N12` (centres undefined) the outcome was “inactive”.
With `Cc1cc2c(s1)Nc1ccccc1N=C2N1CCN(C)CC1` the outcome was “inactive”.
For `CC(=O)Oc1cc(C(C)C)c(OCCN(C)C)cc1C`, the fluorescence, % of fluorescein was -0.013% [at 18.6 µM] (inactive).
In the case of `CC(C)=CCCC(C)CCOC=O` (centres undefined), the outcome is reported as “inactive”.
For `CC1(C)C(=O)N(Cl)C(=O)N1Br`, the outcome was “inactive”.
For `CCN(CC)CC1CCCCN1CC(=O)N1c2ccccc2C(=O)Nc2cccnc21` (centres undefined), the outcome was “inactive”.
In the case of `CC1=C(CC(=O)O)c2cc(F)ccc2/C1=C\c1ccc(S(C)(=O)=O)cc1`, the outcome is reported as “inactive”.
In the case of `CC1(O)CSC(C)(O)CS1` (centres undefined), the outcome is reported as “inactive”.
In the case of `CCN(CC)CCOc1ccc(Cc2ccccc2)cc1`, the outcome is reported as “inactive”.
With `CC(C)O` the outcome was “inactive”.
For `CC1CN(c2ccccc2)NC1=O` (centres undefined), the outcome was “inactive”.
In the case of `O=c1[nH]c(=O)n([C@H]2C[C@H](O)[C@@H](CO)O2)cc1C(F)(F)F`, the outcome is reported as “inactive”.
In the case of `Cc1c[nH]c(=S)[nH]c1=O`, the outcome is reported as “inactive”.
With `O=C(CC(=O)C(F)(F)F)c1ccccc1` the outcome was “inactive”.
For `CCCCCCOc1ccc(N)cc1`, the outcome was “inactive”.
For `Clc1cccc(-c2cc(Cl)cc(Cl)c2)c1`, the outcome was “inactive”.
With `CCCCCCCCc1ccc(S(=O)(=O)O)cc1` the outcome was “inactive”.
In the case of `O=C(Cl)c1cccc([N+](=O)[O-])c1`, the outcome is reported as “inactive”.
For `Cc1c(N)cccc1N`, the outcome was “inactive”.
With `COc1ccc(Nc2ccc(OC)cc2)cc1` the outcome was “inactive”.
For `CN(CCCN1c2ccccc2CCc2ccccc21)CC(=O)c1ccc(Cl)cc1`, the outcome was “inactive”.
In the case of `O=C1CCCCCCCCCCC(=O)OCCO1`, the outcome is reported as “inactive”.
For `CCOC(=O)CS`, the outcome was “inactive”.
In the case of `CCOC(=O)COc1ccc2c(c1)CC(NCC(O)c1cccc(Cl)c1)CC2` (centres undefined), the outcome is reported as “inactive”.
With `CCCCC(=O)O[C@]1(C(=O)CO)[C@H](C)C[C@H]2[C@@H]3CCC4=CC(=O)C=C[C@]4(C)[C@@]3(F)[C@@H](O)C[C@@]21C` the outcome was “inactive”.
For `Oc1ccccc1F`, the outcome was “inactive”.

Experiment: qHTS assay to test for compound auto fluorescence at 460 nm (blue) in HEK293 cell free culture (AID 720681)
Conditions: cell-free medium, autofluorescence 405/460 nm (blue); series mostly up to 91.3 µM
Outline: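 Blue fluorescence (Ex 405/Em 460 nm, triamterene-equivalent) was read immediately after pin transfer of compound or DMSO into medium (DMEM, 10% FBS) without cells.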
For `NC1=NCC2c3ccccc3Cc3ccccc3N12` (centres undefined), the outcome was “inactive”.
For `Cc1cc2c(s1)Nc1ccccc1N=C2N1CCN(C)CC1`, the outcome was “inactive”.
With `CCC(=O)c1ccc2c(c1)N(CCCN(C)C)c1ccccc1S2` the outcome was “inactive”.
With `CC(=O)Oc1cc(C(C)C)c(OCCN(C)C)cc1C` the fluorescence, % of fluorescent control was -0.142% [at 18.6 µM] (inactive).
With `CC(C)=CCCC(C)CCOC=O` (centres undefined) the outcome was “inactive”.
With `CC1(C)C(=O)N(Cl)C(=O)N1Br` the outcome was “inactive”.
With `CCN(CC)CC1CCCCN1CC(=O)N1c2ccccc2C(=O)Nc2cccnc21` (centres undefined) the outcome was “inactive”.
With `CC1=C(CC(=O)O)c2cc(F)ccc2/C1=C\c1ccc(S(C)(=O)=O)cc1` the outcome was “inactive”.
For `Cc1ccc(C)c(N)c1`, the outcome was “inactive”.
In the case of `CC1(O)CSC(C)(O)CS1` (centres undefined), the outcome is reported as “inactive”.
For `CCN(CC)CCOc1ccc(Cc2ccccc2)cc1`, the outcome was “inactive”.
For `CC(C)O`, the outcome was “inactive”.
In the case of `CC1CN(c2ccccc2)NC1=O` (centres undefined), the outcome is reported as “inactive”.
With `O=c1[nH]c(=O)n([C@H]2C[C@H](O)[C@@H](CO)O2)cc1C(F)(F)F` the outcome was “inactive”.
With `Cc1c[nH]c(=S)[nH]c1=O` the outcome was “inactive”.
In the case of `O=C(CC(=O)C(F)(F)F)c1ccccc1`, the outcome is reported as “inactive”.
In the case of `CCCCN1C[C@H](O)[C@@H](O)[C@H](O)[C@H]1CO`, the outcome is reported as “inactive”.
With `CCCCCCOc1ccc(N)cc1` the outcome was “inactive”.
With `CC1=NN(c2cc(Cl)c(S(=O)(=O)O)cc2Cl)C(=O)C1N=Nc1ccc(S(=O)(=O)O)cc1` (centres undefined) the outcome was “inactive”.
In the case of `CC(C)(C)C1CCCCC1=O` (centres undefined), the outcome is reported as “inactive”.
With `CC1=C2[C@H](/C=C(\C)C(=O)O)CC[C@@H](C)[C@H]2CC1` the outcome was “inactive”.
For `CN1C(=O)CC(c2ccccc2)C1=O` (centres undefined), the outcome was “inactive”.
With `Clc1cccc(-c2cc(Cl)cc(Cl)c2)c1` the outcome was “inactive”.
For `CCCCCCCCc1ccc(S(=O)(=O)O)cc1`, the outcome was “inactive”.
For `O=C(Cl)c1cccc([N+](=O)[O-])c1`, the outcome was “inactive”.
For `C=O`, the outcome was “inactive”.
With `Cc1c(N)cccc1N` the outcome was “inactive”.
For `COc1ccc(Nc2ccc(OC)cc2)cc1`, the outcome was “inactive”.
With `CCCCCCCCCCCCCCCCOP(=O)([O-])OCC[N+](C)(C)C` the outcome was “inactive”.
For `CN(CCCN1c2ccccc2CCc2ccccc21)CC(=O)c1ccc(Cl)cc1`, the outcome was “inactive”.
In the case of `O=C1CCCCCCCCCCC(=O)OCCO1`, the outcome is reported as “inactive”.
For `CCOC(=O)CS`, the outcome was “inactive”.
In the case of `CCOC(=O)COc1ccc2c(c1)CC(NCC(O)c1cccc(Cl)c1)CC2` (centres undefined), the outcome is reported as “inactive”.
With `CCCCC(=O)O[C@]1(C(=O)CO)[C@H](C)C[C@H]2[C@@H]3CCC4=CC(=O)C=C[C@]4(C)[C@@]3(F)[C@@H](O)C[C@@]21C` the outcome was “inactive”.
For `Oc1ccccc1F`, the outcome was “inactive”.
With `O=C1Nc2ccc([N+](=O)[O-])cc2C1=O` the outcome was “inactive”.

Experiment: qHTS assay to test for compound auto fluorescence at 535 nm (green) in HEK293 cell free culture (AID 720682)
Conditions: cell-free medium, green autofluorescence 485/535 nm, hits give high values; series mostly up to 91.3 µM
Outline: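 Intrinsic compound fluorescence is measured in culture medium containing 10% FBS, with excitation at 485 nm and detection at 535 nm, referenced to fluorescein.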
For `NC1=NCC2c3ccccc3Cc3ccccc3N12` (centres undefined), the outcome was “inactive”.
With `Cc1cc2c(s1)Nc1ccccc1N=C2N1CCN(C)CC1` the outcome was “inactive”.
With `CCC(=O)c1ccc2c(c1)N(CCCN(C)C)c1ccccc1S2` the outcome was “inactive”.
With `CC(=O)Oc1cc(C(C)C)c(OCCN(C)C)cc1C` the activity change was -0.0795% [at 18.6 µM] (inactive).
With `CC(C)=CCCC(C)CCOC=O` (centres undefined) the outcome was “inactive”.
With `CCN(CC)CC1CCCCN1CC(=O)N1c2ccccc2C(=O)Nc2cccnc21` (centres undefined) the outcome was “inactive”.
For `CC1=C(CC(=O)O)c2cc(F)ccc2/C1=C\c1ccc(S(C)(=O)=O)cc1`, the outcome was “inactive”.
For `Cc1ccc(C)c(N)c1`, the outcome was “inactive”.
With `CC1(O)CSC(C)(O)CS1` (centres undefined) the outcome was “inactive”.
For `CCN(CC)CCOc1ccc(Cc2ccccc2)cc1`, the outcome was “inactive”.
In the case of `CC(C)O`, the outcome is reported as “inactive”.
For `CC1CN(c2ccccc2)NC1=O` (centres undefined), the outcome was “inactive”.
For `O=c1[nH]c(=O)n([C@H]2C[C@H](O)[C@@H](CO)O2)cc1C(F)(F)F`, the outcome was “inactive”.
With `Cc1c[nH]c(=S)[nH]c1=O` the outcome was “inactive”.
In the case of `O=C(CC(=O)C(F)(F)F)c1ccccc1`, the outcome is reported as “inactive”.
For `CCCCN1C[C@H](O)[C@@H](O)[C@H](O)[C@H]1CO`, the outcome was “inactive”.
In the case of `CCCCCCOc1ccc(N)cc1`, the outcome is reported as “inactive”.
In the case of `CC1=NN(c2cc(Cl)c(S(=O)(=O)O)cc2Cl)C(=O)C1N=Nc1ccc(S(=O)(=O)O)cc1` (centres undefined), the outcome is reported as “inactive”.
For `CC(C)(C)C1CCCCC1=O` (centres undefined), the outcome was “inactive”.
With `CC1=C2[C@H](/C=C(\C)C(=O)O)CC[C@@H](C)[C@H]2CC1` the outcome was “inactive”.
In the case of `CN1C(=O)CC(c2ccccc2)C1=O` (centres undefined), the outcome is reported as “inactive”.
With `Clc1cccc(-c2cc(Cl)cc(Cl)c2)c1` the outcome was “inactive”.
In the case of `C=O`, the outcome is reported as “inactive”.
In the case of `Cc1c(N)cccc1N`, the outcome is reported as “inactive”.
In the case of `COc1ccc(Nc2ccc(OC)cc2)cc1`, the outcome is reported as “inactive”.
With `CCCCCCCCCCCCCCCCOP(=O)([O-])OCC[N+](C)(C)C` the outcome was “inactive”.
In the case of `CN(CCCN1c2ccccc2CCc2ccccc21)CC(=O)c1ccc(Cl)cc1`, the outcome is reported as “inactive”.
For `O=C1CCCCCCCCCCC(=O)OCCO1`, the outcome was “inactive”.
For `CCOC(=O)COc1ccc2c(c1)CC(NCC(O)c1cccc(Cl)c1)CC2` (centres undefined), the outcome was “inactive”.
For `CCCCC(=O)O[C@]1(C(=O)CO)[C@H](C)C[C@H]2[C@@H]3CCC4=CC(=O)C=C[C@]4(C)[C@@]3(F)[C@@H](O)C[C@@]21C`, the outcome was “inactive”.
With `Oc1ccccc1F` the outcome was “inactive”.
For `O=C1Nc2ccc([N+](=O)[O-])cc2C1=O`, the outcome was “inactive”.
